# ANO1 block – TMEM16A chloride channel inhibitors, primary screen, cell-based, HTS. Anoctamin-1 (Mus musculus), Q8BHY3. 310,000 compounds, 1.2% hits. HEK293 TMEM16A/YFP iodide influx fluorescence, ionomycin. AID 588511, 2011. normalized B-score (activity score, 25-100; higher = stronger inhibition) at 10 µM;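 active means ratio plate-corrected score three or more library SD toward inhibition, starting fluorescence score within five deviations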;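 further: score derived from kinetic fluorescence span divided by baseline fluorescence per well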
# NTR1 ag – agonists of human NTR1, primary screen, imaging, U2OS cells, beta-arrestin-GFP, high content | NTR1-U2OS beta-arrestin-GFP spot imaging, agonist mode | activation, % at 20 µM | 330,000 compounds, 0.17% hits;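 active means activation at or above 40% of the spot to cytoplasm intensity ratio, with at least 20 cells analyzed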
# Target sequence (P30989 whole entry, looked up): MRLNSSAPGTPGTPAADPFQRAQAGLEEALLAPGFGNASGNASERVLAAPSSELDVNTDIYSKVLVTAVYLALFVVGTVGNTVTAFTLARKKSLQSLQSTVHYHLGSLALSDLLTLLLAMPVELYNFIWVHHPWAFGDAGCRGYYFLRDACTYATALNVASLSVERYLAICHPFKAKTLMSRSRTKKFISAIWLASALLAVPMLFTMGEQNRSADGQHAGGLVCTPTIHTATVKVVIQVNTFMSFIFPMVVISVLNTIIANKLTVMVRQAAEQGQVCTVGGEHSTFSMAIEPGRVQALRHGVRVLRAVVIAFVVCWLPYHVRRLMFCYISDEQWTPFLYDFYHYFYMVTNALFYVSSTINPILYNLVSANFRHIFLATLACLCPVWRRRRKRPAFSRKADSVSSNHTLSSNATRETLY
# M1 ag parental – counter-screen for M1 agonists: effect in parental CHO-K1 cells. Fluo-8 calcium fluorescence; scaled to maximal ATP response, vehicle zero. activation, % at 3 µM. 360,000 compounds, 0.48% hits; in the data active means activation above about 15%;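 further: untransfected CHO-K1 host cells lacking M1 receptor as counterscreen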
# CHO-K1 Ca antag – nonselective inhibitor or artifact in parental CHO-K1 cells | 360,000 compounds, 0.6% hits | ATP-induced calcium, Fluo-8 fluorescence | inhibition, % at 3 µM;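 active means inhibition above a per-plate cutoff, the plate's mean sample inhibition plus 3 SD, cut at about 24% in these data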
# CHO-K1 Ca PAM – nonselective calcium activators in parental CHO-K1 cells, primary screen, counter-screen for M1 PAM project, cell-based, Fluo-8 calcium fluorescence, full deck, 1536-well | ATP EC20; 0% at ATP EC20, 100% at ATP max | activation, % at 3 µM | 360,000 compounds, 0.02% hits;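 active means activation above the run cutoff, the mean activation of all test compounds plus 3 SD, cut at about 40% in these data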;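 further: peak over basal fluorescence ratio in a 140 s read after ATP addition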
# ANO1 activ – TMEM16A chloride channel activators or potentiators, primary screen, cell-based, HTS; HEK293 TMEM16A/YFP-H148Q/I152L, iodide quench fluorescence; active compounds read low; B-score at 10 µM; 340,000 compounds, 0.3% hits; AID 623877, 2012;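 active means fluorescence-ratio B-score plate-corrected deviation score at least 3 library SD below zero, with starting fluorescence score within 5 deviations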;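 further: channel opened by trigger with iodide after compound preincubation; score built on the fluorescence ratio of max minus min over baseline; more negative score means more quench and so TMEM16A activation or potentiation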
# Numbers stand for hits; – = inactive; · = no result shown. An excerpt weighted towards active compounds, which were near 2.2% of everything screened.
SMILES,ANO1 block,NTR1 ag,M1 ag parental,CHO-K1 Ca antag,CHO-K1 Ca PAM,ANO1 activ
Cc1cc(C(=O)NN=C2CCCC2)c2ccccc2n1,–,–,–,–,–,–
C[C@@H]1CN([C@H](C)CO)C(=O)CCCn2cc(nn2)CO[C@H]1CN(C)C(=O)c1ccncc1,·,·,–,–,–,·
Cc1ccc(C)c(C(C)NC(=S)NCc2ccc(F)cc2)c1 (stereo unspecified),–,–,16.6,–,–,–
O=C(Cc1ccccc1F)c1ccc(O)cc1O,–,–,19.4,–,–,–
COc1ccc(CNc2ncnc3c2[nH]c2ccccc23)cc1,–,–,19,–,–,–
CCC(C(=O)OCC(=O)Nc1cc(Cl)cc(Cl)c1)c1ccccc1 (stereo unspecified),100,–,–,–,–,–
CC(=O)c1sc(NC(=O)C=C(C)C)nc1C,–,–,–,–,–,–
O=C(C=Cc1ccccc1)c1cccs1,·,·,–,–,–,–
Cn1c(=O)c2c3c(sc2n2cnnc12)CCC3,25,–,–,–,–,–
COc1ccc(NC(=O)CSCC(=O)NCc2cccc(C(F)(F)F)c2)cc1,·,–,–,–,–,–
CN(C)C1CN(Cc2cn(Cc3ccc(Cl)cc3)nn2)S(=O)(=O)C1 (stereo unspecified),·,·,–,–,–,·
CC(C)CC(c1nnnn1Cc1cccs1)N1CCN(c2nc3ccccc3s2)CC1 (stereo unspecified),–,–,–,–,–,-8.3
CC(C)(C)NC(=O)CSc1nnc(-c2ccncc2)o1,–,–,–,24.7,–,–
COc1ccccc1CNc1nc(NCc2ccccc2)nc2ccsc12,·,·,–,24.0,–,·
O=C(CSc1nc2[nH]ncc2c(=O)n1-c1ccccc1)NCCc1ccccc1,–,–,16.8,–,–,–
CCOC(=O)C1(CC2CCCCO2)CCN(Cc2cc3ccccc3[nH]2)CC1 (stereo unspecified),–,–,57,–,–,–
CC(C)CN(C(=O)CCNC(=O)c1ccc(Cl)cc1)C1CCS(=O)(=O)C1 (stereo unspecified),·,–,–,–,–,–
Oc1ccc(NCc2cccc(OCc3ccc(F)cc3)c2)cc1,25,–,–,–,–,–
COc1ccc(/C=N/NC(=O)CNc2n[nH]c(=O)[nH]c2=O)cc1OC,–,–,–,27,–,–
Cc1cc(OC(C)C(=O)NC2CC(C)(C)NC(C)(C)C2)c2c(C)c(C)c(=O)oc2c1 (stereo unspecified),·,·,–,–,–,·
CCCCCCN1C=CC(=C/C=C(\C#N)C(=O)OCC)C=C1,–,–,73,43,–,–
COc1ccc(-c2csc(NC(=O)CSc3n[nH]c(C)n3)n2)cc1,25,–,–,–,–,–
Cc1ccc(Cl)cc1N1CCN(C(=O)CN2C(=O)c3cccc4cccc2c34)CC1,–,–,–,26,–,–
O=C(Nc1ncnc2c1ncn2[C@@H]1O[C@H](/C=C/C(=O)N2CCN(c3ccc(F)cc3)CC2)[C@@H](O)[C@H]1O)c1ccccc1,·,·,–,–,–,·
O=C(CCCN1C(=O)NC2(CCCC2)C1=O)Nc1ccc(Cl)c(S(=O)(=O)N2CCOCC2)c1,·,–,–,–,–,–
SMILES,ANO1 block,NTR1 ag,M1 ag parental,CHO-K1 Ca antag,CHO-K1 Ca PAM,ANO1 activ
O=C(Cn1cccc1C(=O)c1ccccc1)NCc1ccc2c(c1)OCO2,–,–,–,53.3,–,–
Clc1ncnc2c1oc1ccccc12,–,–,–,–,–,–
CC(=O)COc1ccccc1OC(=O)c1ccco1,–,–,–,–,–,–
COc1cc(/C=N/NC(=O)CNc2n[nH]c(=O)[nH]c2=O)ccc1O,–,–,–,–,–,–
CCOC(=O)C(Sc1n[nH]c(N)n1)c1ccccc1 (stereo unspecified),25,–,–,–,–,–
CCn1nc(C)cc1-c1nnc(Sc2ncc([N+](=O)[O-])s2)n1C,–,–,–,–,–,-9.8
Cc1cc(C(=O)N/N=C2\CC(=O)CC(C)(C)C2)c2ccccc2n1,–,–,–,25.9,–,–
O=C1/C(=C/c2ccc(F)cc2)CCC1C1CCCC1 (stereo unspecified),–,–,–,24.0,–,–
COc1ccc(O)c(/C=N/NS(=O)(=O)c2ccc(C)cc2)c1,–,–,–,–,–,–
Cc1ccc(C(O)c2ncc(-c3ccccc3Cl)[nH]2)c(C)c1 (stereo unspecified),·,·,–,–,–,·
O=S(=O)(NC1CCCCC1)c1ccc(N2CCOCC2)nc1,–,–,19.3,–,–,–
COC(=O)c1ccc(N2CCN(S(=O)(=O)c3ccc4ccccc4c3)CC2)c([N+](=O)[O-])c1,–,–,–,28,–,–
CCCCCCCCN1C(=O)[C@H](CC(=O)N2CCCCC2)C[C@@]2(C(=O)OC)CCCCC=C12,·,·,–,–,–,·
O=C(c1ccco1)N1CC2(CC(c3ccc(Cl)cc3)=NO2)CN1Cc1ccc(Br)cc1 (stereo unspecified),·,·,–,–,–,·
Cc1ccccc1OCCn1cc(C(=O)C(=O)N2CCOCC2)c2ccccc21,–,–,22.6,–,–,–
COc1ccc(/C=C/c2cc(C(=O)O)c3ccccc3n2)cc1,–,–,21.3,–,–,–
Cc1onc(-c2ccccc2)c1C(=O)NC(=S)NNC(=O)c1ccccc1O,100,–,77.0,–,–,–
COc1ncnc2c1ncn2CCCNCc1ccccc1,·,·,–,–,–,·
CCOC(=O)/C(C#N)=C(C)/C=C1\Sc2ccccc2N1CC,–,–,–,–,–,–
c1ccc(-c2nc(-c3ccccn3)no2)cc1,–,–,–,–,–,–
COc1ccc(CNC(=O)CCC(=O)N2CCN(S(=O)(=O)c3cc([N+](=O)[O-])ccc3C)CC2)cc1,·,–,–,–,–,–
CCCCN1CC(=O)N2[C@@H]3c4cc(OC)ccc4OC[C@@H]3[C@H](C(=O)OCC)[C@]2(C)C1=O,·,·,–,–,–,·
CCN1CCN(C(=O)CN2C(=O)c3cccc4cccc2c34)CC1,–,–,–,–,–,–
CCCN1C=CC(=C/C=C(\C#N)C(=O)OCC)C=C1,–,–,·,·,·,·
CCOC(=O)c1cnn(-c2ccc(NS(=O)(=O)c3ccc(Cl)cc3)cc2)c1C(F)(F)F,100,–,–,–,–,–
CCN1CCCC1Cn1cnc2c([nH]c3cccc(Cl)c32)c1=O (stereo unspecified),–,–,–,–,–,-10.5
CC(C)C[C@H]1COc2cc(N(C)CCO)ccc2S(=O)(=O)N1,·,·,–,–,–,·
CC(=O)c1ccc(N2CCN(C(=O)Nc3ccc(F)cc3)CC2)cc1,–,–,–,–,–,–
CC1SC(c2ccccc2)N(CC(O)c2ccc([N+](=O)[O-])cc2)C1=O (stereo unspecified),–,–,–,25.4,–,–
O=C(OCc1ccccc1)N1CCC2CC1c1c2cccc1N1CCOCC1 (stereo unspecified),·,·,–,–,–,·
